# Results reported in PubChem BioAssay AID1671192 (National Center for Advancing Translational Sciences (NCATS), 2021).
# Inconclusive results are not listed. Unmarked numbers belong to inactive results. Calls of active or inactive are those of the source. Calls come from the whole dose curve; as a rule, active = well fitted curve in the direction sought with a large enough effect; inconclusive = small, poorly fitted or top-dose-only effect, or another doubt; inactive = no such curve, though single readings can be large or run the other way.
# Target: Polyunsaturated fatty acid lipoxygenase ALOX15 (Homo sapiens) (UniProt P16050)
# Sequence (P16050 whole entry, looked up): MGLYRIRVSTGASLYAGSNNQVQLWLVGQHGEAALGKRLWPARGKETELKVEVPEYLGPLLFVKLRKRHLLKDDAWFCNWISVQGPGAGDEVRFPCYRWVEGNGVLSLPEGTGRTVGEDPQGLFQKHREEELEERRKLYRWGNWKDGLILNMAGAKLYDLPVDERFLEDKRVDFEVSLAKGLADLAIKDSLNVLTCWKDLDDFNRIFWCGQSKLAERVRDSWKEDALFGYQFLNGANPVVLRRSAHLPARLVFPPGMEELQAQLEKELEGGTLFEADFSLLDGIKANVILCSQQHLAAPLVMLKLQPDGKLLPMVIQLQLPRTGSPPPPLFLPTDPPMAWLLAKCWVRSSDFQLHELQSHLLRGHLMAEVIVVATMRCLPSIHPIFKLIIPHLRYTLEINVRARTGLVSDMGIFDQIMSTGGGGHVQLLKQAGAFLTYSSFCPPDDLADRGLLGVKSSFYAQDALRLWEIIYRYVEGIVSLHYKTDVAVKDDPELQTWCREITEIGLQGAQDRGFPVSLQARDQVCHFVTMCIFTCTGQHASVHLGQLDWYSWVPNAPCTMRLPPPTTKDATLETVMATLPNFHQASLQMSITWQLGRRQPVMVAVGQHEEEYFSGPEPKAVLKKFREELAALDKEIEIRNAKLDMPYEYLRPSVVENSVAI
# Assay: Counterscreen qHTS for inhibitors of human arachidonate 12S-lipoxygenase (ALOX12): ALOX15 Assay; note: 0% is about no effect
# Conditions: purified ALOX15 enzyme activity; series mostly up to 110 µM; activity change, negative = inhibition: at the top concentration
# Method in brief: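 Xylenol orange–ferric complex formation, read as the 573 nm to 405 nm absorbance ratio, tracks product from 50 uM arachidonic acid turned over for 30 min at RT. Enzyme is 40 nM ALOX15, pH 7.5 HEPES buffer, compound-preincubated 15 min.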
SMILES,"activity change, negative = inhibition",outcome
O=C(NCc1ccc(Cl)nc1)c1cn2c(n1)CN(C(=O)c1ccccc1)CC2,-6.13%,–
O=C(O)CCC(=O)N1Cc2ccccc2CC2(CCCN2Cc2ccccc2)C1 (stereo not drawn),-22.9%,–
COc1cccc(O)c1CN1CCCC12Cc1ccccc1CNC2=O (stereo not drawn),-14.9%,–
CC(C)NC(=O)NC1CC2(CCN(C(=O)Cc3ccc(O)cc3)CC2)c2ccccc21 (stereo not drawn),-18.7%,–
NCc1ccccc1-c1ccc(O)cc1,-16.9% [at 146 µM],–
NCc1cccc(-c2ccccc2F)c1,18.2% [at 146 µM],–
O=C1NCc2ccccc2CC12CCCN2Cc1cnc2ccccc2c1 (stereo not drawn),-16.9%,–
CN1CC(=O)N(C2CCNC2)Cc2c(NC3CCN(Cc4ccccc4)CC3)ncnc21 (stereo not drawn),-12.4%,–
O=[S+]([O-])(c1ccc(Br)cc1)c1nnn2c1nc(NCc1ccc(F)cc1)c1ccccc12,-20.2%,–
CC(C)NCCN1CCCC1,-12.6% [at 343 µM],–
CN1CC(=O)N(C2CCCNC2)Cc2c1ncnc2N1CCN(Cc2ccccc2)CC1 (stereo not drawn),-18.3%,–
CC(C)(C)OC(=O)N1CC(Nc2ccc(O)cc2)C1,–,inactive
O=C1NC(=NC2CCCC2)C2(CCCN([S+](=O)([O-])c3cccc(C(F)(F)F)c3)C2)N1c1cc(F)cc(F)c1 (stereo not drawn),-2.92%,–
CCOc1cccc(CN2CCCC23Cc2ccccc2CNC3=O)c1 (stereo not drawn),-5.5%,–
C[C@H](C(=O)N1Cc2ccccc2CC2(CCN(Cc3ccncc3)C2)C1)c1ccccc1 (stereo partly drawn),-13.1%,–
CN1CC(=O)N(C2CCNCC2)Cc2c1ncnc2N(C)Cc1ccc(F)cc1,-13.5%,–
Cc1cc(C(=O)NCc2cccs2)c2c(C3CCNC3)noc2n1 (stereo not drawn),-7.35% [at 146 µM],–
Cc1ccsc1CN1CCC2(Cc3ccccc3CNC2=O)C1 (stereo not drawn),11.6% [at 146 µM],–
O=c1[nH]c(C2CCCN(Cc3cccc(Cl)c3)C2)nc2ccc(F)cc12 (stereo not drawn),-9.91%,–

SMILES,"activity change, negative = inhibition",outcome
O=Cc1ccc(-c2cncc(C(=O)O)c2)cc1,-21.9% [at 233 µM],–
COc1ccc(-c2cc(C(=O)NCC(C)C)c3c(C4CCCN4)noc3n2)cc1 (stereo not drawn),-24.7%,–
O=C1Nc2ccccc2CC12CN(Cc1c[nH]c3ccccc13)C2,-21.2% [at 146 µM],–
COc1ccccc1NC1CN(C(=O)OC(C)(C)C)C1,-12.5% [at 146 µM],–
O=C1NCc2ccccc2CC12CCN(Cc1c[nH]c3ccccc13)C2 (stereo not drawn),8.74%,–
CN1CC(=O)N(C2CCCNCC2)Cc2c1ncnc2N1CCCCC1 (stereo not drawn),6.11% [at 146 µM],–
O=C(c1ccccc1)N1Cc2ccccc2CC2(CCN(CC3CCNC3)C2)C1 (stereo not drawn),5.43%,–
NCCC(=O)N1CCCC2(Cc3ccccc3CN2C(=O)c2ccccc2)C1 (stereo not drawn),-7.74%,–
COc1ccc(OC)c([S+](=O)([O-])c2nnn3c2nc(NCc2ccc(F)cc2)c2ccccc23)c1,-17.2%,–
O=C(NC1CCNCC1)c1cc(C2CC2)nc2onc(C3CCCN3)c12 (stereo not drawn),-15.5%,–
CNCc1ccc(F)cc1,-9.69% [at 233 µM],–
NCC(=O)N1CCC2(CC1)CN(C(=O)c1ccc(Cl)cc1)CCO2,14.2%,–
CN1CC(=O)N(C2CCCNCC2)Cc2c1ncnc2N1CCN(c2ncccn2)CC1 (stereo not drawn),-13.9%,–
CN1CC(=O)N(C2CCCNCC2)Cc2c(NCc3cccc(Cl)c3)ncnc21 (stereo not drawn),-12.3%,–
O=c1n(-c2ccc(C(F)(F)F)cc2)nc2n1CCN(Cc1ccc(C(F)(F)F)cc1)C2,-22.9%,–
COc1ccc(CNc2ncnc3c2CN(C2CCCNC2)C(=O)CN3C)cc1OC (stereo not drawn),14.1%,–
COc1ccc(N2CC3CCC(C2)N3Cc2ccc(-c3cccnc3)cc2)cc1,-22%,–
O=C(c1cc(C2CC2)nc2onc(C3CCCNC3)c12)N1CCC(F)CC1 (stereo not drawn),5.09%,–
Cc1noc(C)c1C(=O)N1Cc2ccccc2CC2(CCN(CC3CCNCC3)C2)C1 (stereo not drawn),-0.0561%,–
